# Assay results: the supplement of paper PMC12282887
# ± gives the standard deviation of the averaged measurements.
# Legend:
# Assay in all cases: promoter activity interaction Z-score (Lux/OD deviation from empty-vector control); higher = stronger promoter induction by the compound
# [1] = system: E. coli BW25113 acrABp lux reporter
# Method in brief: (§1)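 E. coli BW25113 (wild type or marA, soxS or rob deletion) carrying low-copy luxCDABE promoter reporters grew in 40 µl LB Lennox in 384-well plates at 37°C. Each compound was tested at four 1:2 dilutions in biological duplicates. OD600 and luminescence were read every 30 min for 12 h. Areas were taken over 0–8 h (wild type) or 1–9 h (mutants), and wells below 10% of median growth area were removed. The score is the Z-transformed residual of growth-normalised luminescence fitted against the empty-vector control.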
# [2] = system: E. coli BW25113 marRABp lux reporter
# Method in brief: as §1
# [3] = system: E. coli BW25113 micFp lux reporter
# Method in brief: as §1
# [4] = system: E. coli BW25113 ompFp lux reporter
# Method in brief: as §1
# [5] = system: E. coli BW25113 robp lux reporter
# Method in brief: as §1
# [6] = system: E. coli BW25113 soxSp lux reporter
# Method in brief: as §1
# [7] = system: E. coli BW25113 tolCp lux reporter
# Method in brief: as §1
# [8] = 0.011 µg/ml, genetic background: wild type
# [9] = 0.011 µg/ml, genetic background: ΔmarA
# [10] = 0.011 µg/ml, genetic background: Δrob
# [11] = 0.011 µg/ml, genetic background: ΔsoxS
# [12] = 0.023 µg/ml, genetic background: wild type
# [13] = 0.023 µg/ml, genetic background: ΔmarA
# [14] = 0.023 µg/ml, genetic background: Δrob
# [15] = 0.023 µg/ml, genetic background: ΔsoxS
# [16] = 0.046 µg/ml, genetic background: wild type
# [17] = 0.046 µg/ml, genetic background: ΔmarA
# [18] = 0.046 µg/ml, genetic background: Δrob
# [19] = 0.046 µg/ml, genetic background: ΔsoxS
# [20] = 0.091 µg/ml, genetic background: wild type
# [21] = 0.091 µg/ml, genetic background: ΔmarA
# [22] = 0.091 µg/ml, genetic background: Δrob
# [23] = 0.091 µg/ml, genetic background: ΔsoxS
structure (smiles),measurement,setting,value
C[C@@H]1O[C@@H]1P(=O)(O)O [Fosfomycin],promoter activity interaction Z-score,[1]; [8],-0.0514 ± 0.17
same,promoter activity interaction Z-score,[1]; [9],0.0429 ± 0.25
same,promoter activity interaction Z-score,[1]; [10],0.201 ± 0.24
same,promoter activity interaction Z-score,[1]; [11],-0.0843 ± 0.31
same,promoter activity interaction Z-score,[1]; [12],0.134 ± 0.25
same,promoter activity interaction Z-score,[1]; [13],0.445 ± 0.43
same,promoter activity interaction Z-score,[1]; [14],0.174 ± 0.14
same,promoter activity interaction Z-score,[1]; [15],-0.242 ± 0.29
same,promoter activity interaction Z-score,[1]; [16],-0.142 ± 0.12
same,promoter activity interaction Z-score,[1]; [17],-0.284 ± 0.14
same,promoter activity interaction Z-score,[1]; [18],0.229 ± 0.37
same,promoter activity interaction Z-score,[1]; [19],0.118 ± 0.17
same,promoter activity interaction Z-score,[1]; [20],1.76 ± 0.8
same,promoter activity interaction Z-score,[1]; [21],2.58 ± 0.66
same,promoter activity interaction Z-score,[1]; [22],1.15 ± 0.18
same,promoter activity interaction Z-score,[1]; [23],0.198 ± 1.3
same,promoter activity interaction Z-score,[2]; [8],0.112 ± 0.27
same,promoter activity interaction Z-score,[2]; [9],0.0292 ± 0.18
same,promoter activity interaction Z-score,[2]; [10],-0.0327 ± 0.12
same,promoter activity interaction Z-score,[2]; [11],0.00491 ± 0.17
same,promoter activity interaction Z-score,[2]; [12],0.0365 ± 0.015
same,promoter activity interaction Z-score,[2]; [13],0.0557 ± 0.48
same,promoter activity interaction Z-score,[2]; [14],-0.0686 ± 0.17
same,promoter activity interaction Z-score,[2]; [15],-0.0756 ± 0.00091
same,promoter activity interaction Z-score,[2]; [16],-0.461 ± 0.53
same,promoter activity interaction Z-score,[2]; [17],-0.206 ± 0.0084
same,promoter activity interaction Z-score,[2]; [18],-0.0852 ± 0.1
same,promoter activity interaction Z-score,[2]; [19],0.136 ± 0.17
same,promoter activity interaction Z-score,[2]; [20],1.62 ± 0.061
same,promoter activity interaction Z-score,[2]; [21],1.31 ± 0.6
same,promoter activity interaction Z-score,[2]; [22],0.576 ± 0.054
same,promoter activity interaction Z-score,[2]; [23],1.75 ± 0.052
same,promoter activity interaction Z-score,[3]; [8],-0.227 ± 0.25
same,promoter activity interaction Z-score,[3]; [9],0.053 ± 0.061
same,promoter activity interaction Z-score,[3]; [10],-0.0521 ± 0.036
same,promoter activity interaction Z-score,[3]; [11],-0.3 ± 0.065
same,promoter activity interaction Z-score,[3]; [12],-0.0683 ± 0.18
same,promoter activity interaction Z-score,[3]; [13],0.0385 ± 0.078
same,promoter activity interaction Z-score,[3]; [14],-0.0229 ± 0.046
same,promoter activity interaction Z-score,[3]; [15],-0.31 ± 0.0043
same,promoter activity interaction Z-score,[3]; [16],-0.471 ± 0.25
same,promoter activity interaction Z-score,[3]; [17],-0.104 ± 0.084
same,promoter activity interaction Z-score,[3]; [18],-0.121 ± 0.023
same,promoter activity interaction Z-score,[3]; [19],0.017 ± 0.027
same,promoter activity interaction Z-score,[3]; [20],0.578 ± 0.33
same,promoter activity interaction Z-score,[3]; [21],-0.163 ± 0.034
same,promoter activity interaction Z-score,[3]; [22],-0.0601 ± 0.12
same,promoter activity interaction Z-score,[3]; [23],-0.264 ± 0.2
same,promoter activity interaction Z-score,[4]; [8],0.269 ± 0.034
same,promoter activity interaction Z-score,[4]; [9],0.352 ± 0.034
same,promoter activity interaction Z-score,[4]; [10],-0.181 ± 0.21
same,promoter activity interaction Z-score,[4]; [11],0.154 ± 0.62
same,promoter activity interaction Z-score,[4]; [12],0.162 ± 0.32
same,promoter activity interaction Z-score,[4]; [13],0.534 ± 0.28
same,promoter activity interaction Z-score,[4]; [14],0.297 ± 0.084
same,promoter activity interaction Z-score,[4]; [15],-0.146 ± 0.43
same,promoter activity interaction Z-score,[4]; [16],-0.707 ± 0.057
same,promoter activity interaction Z-score,[4]; [17],0.0141 ± 0.47
same,promoter activity interaction Z-score,[4]; [18],0.161 ± 0.65
same,promoter activity interaction Z-score,[4]; [19],0.414 ± 0.21
same,promoter activity interaction Z-score,[4]; [20],3.07 ± 0.41
same,promoter activity interaction Z-score,[4]; [21],3.8 ± 2.2
same,promoter activity interaction Z-score,[4]; [22],2.55 ± 1.5
same,promoter activity interaction Z-score,[4]; [23],2.08 ± 5
same,promoter activity interaction Z-score,[5]; [8],0.505 ± 0.043
same,promoter activity interaction Z-score,[5]; [9],0.245 ± 0.25
same,promoter activity interaction Z-score,[5]; [10],0.133 ± 0.36
same,promoter activity interaction Z-score,[5]; [11],0.554 ± 0.71
same,promoter activity interaction Z-score,[5]; [12],0.0622 ± 0.91
same,promoter activity interaction Z-score,[5]; [13],0.483 ± 0.81
same,promoter activity interaction Z-score,[5]; [14],0.389 ± 0.11
same,promoter activity interaction Z-score,[5]; [15],1.15 ± 1.3
same,promoter activity interaction Z-score,[5]; [16],-0.338 ± 0.75
same,promoter activity interaction Z-score,[5]; [17],-0.357 ± 0.2
same,promoter activity interaction Z-score,[5]; [18],0.416 ± 0.18
same,promoter activity interaction Z-score,[5]; [19],1.3 ± 1
same,promoter activity interaction Z-score,[5]; [20],-0.301 ± 0.048
same,promoter activity interaction Z-score,[5]; [21],0.127 ± 0.3
same,promoter activity interaction Z-score,[5]; [22],-0.752 ± 0.35
same,promoter activity interaction Z-score,[5]; [23],-0.158 ± 0.9
same,promoter activity interaction Z-score,[6]; [8],0.228 ± 0.36
same,promoter activity interaction Z-score,[6]; [9],0.2 ± 0.11
same,promoter activity interaction Z-score,[6]; [10],-0.0473 ± 0.12
same,promoter activity interaction Z-score,[6]; [11],0.164 ± 0.072
same,promoter activity interaction Z-score,[6]; [12],-0.175 ± 0.12
same,promoter activity interaction Z-score,[6]; [13],0.188 ± 0.14
same,promoter activity interaction Z-score,[6]; [14],-0.154 ± 0.05
same,promoter activity interaction Z-score,[6]; [15],0.0176 ± 0.14
same,promoter activity interaction Z-score,[6]; [16],-0.307 ± 0.09
same,promoter activity interaction Z-score,[6]; [17],0.119 ± 0.16
same,promoter activity interaction Z-score,[6]; [18],0.0235 ± 0.023
same,promoter activity interaction Z-score,[6]; [19],0.138 ± 0.19
same,promoter activity interaction Z-score,[6]; [20],-0.0128 ± 0.14
same,promoter activity interaction Z-score,[6]; [21],0.0924 ± 0.018
same,promoter activity interaction Z-score,[6]; [22],-0.135 ± 0.043
same,promoter activity interaction Z-score,[6]; [23],0.657 ± 0.49
same,promoter activity interaction Z-score,[7]; [8],-0.233 ± 0.12
same,promoter activity interaction Z-score,[7]; [9],-0.202 ± 0.12
same,promoter activity interaction Z-score,[7]; [10],-0.412 ± 0.27
same,promoter activity interaction Z-score,[7]; [11],-0.149 ± 0.38
same,promoter activity interaction Z-score,[7]; [12],-0.358 ± 0.5
same,promoter activity interaction Z-score,[7]; [13],0.891 ± 0.16
same,promoter activity interaction Z-score,[7]; [14],-0.173 ± 0.68
same,promoter activity interaction Z-score,[7]; [15],0.35 ± 0.7
same,promoter activity interaction Z-score,[7]; [16],-1.79 ± 0.32
same,promoter activity interaction Z-score,[7]; [17],-0.292 ± 0.4
same,promoter activity interaction Z-score,[7]; [18],-0.445 ± 0.36
same,promoter activity interaction Z-score,[7]; [19],0.22 ± 0.3
same,promoter activity interaction Z-score,[7]; [20],-0.204 ± 0.16
same,promoter activity interaction Z-score,[7]; [21],-0.347 ± 0.15
same,promoter activity interaction Z-score,[7]; [22],-0.366 ± 0.71
same,promoter activity interaction Z-score,[7]; [23],-0.266 ± 0.13
